MOR-DOR ag = OPRM1-OPRD1 heterodimerization agonism. actives 0.3% (n = 340,000). activation, % at 9.3 µM. AID 504326. P35372+P41143. cells, luminescence
HTR5A inv ctr = inverse agonist of human HTR5A in OPRM1-OPRD1 counter-screen. P47898. HTR5A cell line, luminescence, inverse agonism. inhibition, % at 9.3 µM. actives 0.083% (n = 340,000). AID 504634; in the data active means inhibition mostly above about 23%, no sharp cut-off; inactive means mostly below about 18%
Target sequence (P47898 whole entry, looked up): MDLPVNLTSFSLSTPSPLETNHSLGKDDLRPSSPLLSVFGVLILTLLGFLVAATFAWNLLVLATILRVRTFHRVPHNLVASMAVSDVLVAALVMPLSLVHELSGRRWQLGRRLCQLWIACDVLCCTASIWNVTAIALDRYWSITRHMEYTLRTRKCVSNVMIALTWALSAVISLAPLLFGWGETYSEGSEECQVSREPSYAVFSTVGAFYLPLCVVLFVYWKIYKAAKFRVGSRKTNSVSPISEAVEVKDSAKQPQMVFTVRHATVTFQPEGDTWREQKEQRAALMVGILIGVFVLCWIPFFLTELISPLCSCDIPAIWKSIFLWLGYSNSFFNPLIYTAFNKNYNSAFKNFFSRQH
HTR5A ag ctr = activates human HTR5A in OPRM1-OPRD1 agonist counter-screen; actives 0.61% (n = 340,000); activation, % at 9.3 µM; HTR5A agonist assay, luminescence, cell-based; in the data active means activation mostly above about 9.5%, no sharp cut-off; inactive means mostly below about 7.6%
OPRM1-OPRD1 inv = inverse agonists of human mu-delta opioid receptor heterodimerization; P35372+P41143; cell-based MOR-DOR heterodimer luminescence, inverse agonism; inhibition, % at 9.3 µM; actives 0.21% (n = 340,000); AID 504357; in the data active means inhibition above about 22%, passing the limit was not always enough
OPRM1-D1 ag cf = confirmation of human OPRM1-OPRD1 heterodimerization agonists; shares compounds with MOR-DOR ag; cells, MOR-DOR heterodimerization, luminescence complementation; activation, % at 9.3 µM; actives 45% (n = 830); AID 504904
HTR5A ag ctr2 = HTR5A agonism, opioid heterodimer counter-screen; actives 8% (n = 830); shares compounds with MOR-DOR ag; HTR5A agonist counterscreen, cell luminescence; activation, % at 9.3 µM; in the data active means activation above about 17%
Hits are given with their value; - = inactive; . = not tested or not shown. Rows were chosen to be rich in hits. Some 1.1% of all compounds tested hit in one or more screens of this group. Unless noted, no stated cut-off is given here; in the data, active means activation above about 18%; inactive means the rest.

SMILES	MOR-DOR ag	HTR5A inv ctr	HTR5A ag ctr	OPRM1-OPRD1 inv	OPRM1-D1 ag cf	HTR5A ag ctr2
Cc1c(C(=O)N(Cc2cccs2)C2CCS(=O)(=O)C2)oc2ccccc12 (stereo not drawn)	27.2	-	-	-	-	-
Cc1ccc2nc(Cl)c3cc(C(=O)N(CCN(C)C)Cc4ccco4)sc3c2c1	31.6	-	-	-	-	-
CC(NCc1cc(Br)ccc1OCC(=O)NCc1ccccc1)c1ccccc1 (stereo not drawn)	33.0	-	-	-	18.6	-
O=C(CN1CCN(C(=O)C2CCCO2)CC1)Nc1cc(Cl)ccc1Cl (stereo not drawn)	-	-	-	-	.	.
O=Cc1ccccc1-c1cn(CCCOCc2ccccc2)nn1	-	-	-	-	.	.
CC(=O)NNC(=S)NC(=O)C(c1ccccc1)c1ccccc1	-	-	-	-	.	.
C#Cc1ccc([C@@H]2C=C(C(=O)N3CCOCC3)O[C@H](OCc3ccc(CO)cc3)C2)cc1	-	-	-	-	.	.
Clc1ccc2c(N/N=C/c3ccccc3Br)ccnc2c1	51.8	-	-	-	53.3	-
Oc1cccc2c(NC(=S)Nc3ccc(SC(F)F)cc3)cccc12	-	-	-	-	.	.
COc1cccc(C=Nc2cc(C(C)C)c(O)cc2C)c1O	-	-	-	-	.	.
CCN(CC(=O)NCc1ccc(F)cc1)CC(=O)Nc1cc(S(=O)(=O)N(C)C)ccc1C	-	-	-	-	.	.
Cc1ccc2nc(SC(C(=O)Nc3ccc(F)cc3)c3ccccc3)[nH]c2c1 (stereo not drawn)	23.5	-	-	-	454.0	-
O=C(O)C(Cc1cccs1)c1cccs1 (stereo not drawn)	-	-	-	-	.	.
C/C(=N/Nc1ccnc2cc(Cl)ccc12)c1ccc(N)cc1	20.5	-	-	-	41.5	-
S=C1NCCc2ccccc2C1c1ccccc1 (stereo not drawn)	-	-	-	-	.	.
COc1ccc(CN(CCN(C)C)c2ccccn2)cc1	-	-	-	-	.	.
CCOC(=O)C1(C(=O)OCC)NC(=O)CC1CC(C)C (stereo not drawn)	-	-	-	-	.	.
CC(NCCC1(Cc2ccccc2Cl)CCOC(C)(C)C1)c1cccs1 (stereo not drawn)	44.7	-	-	-	-	-
O=C(NNC(=O)C1CC1)c1ccc(F)cc1F	-	-	-	-	.	.
COc1ccc(C2Nc3ccccc3C(=O)N2Cc2ccco2)cc1COc1ccc([N+](=O)[O-])cc1 (stereo not drawn)	22	-	-	-	-	-
O=C(C[C@H]1C/C=C\C[C@H](NC(=O)OCC2c3ccccc3-c3ccccc32)C(=O)O[C@H](c2ccccc2)CNC1=O)N[C@H](CO)Cc1ccccc1	239	-	21	-	-	-
O=C(Nc1cc(Cl)cc(Cl)c1)c1ccc(Cn2c(=O)[nH]c3ccsc3c2=O)cc1	25	-	-	-	-	-
Cc1cc(C)c(NC(=O)Cn2nnc(C(=O)NCc3cccs3)c2N)c(C)c1	22	-	-	-	-	-
Cc1ccccc1NC(=S)NCC(c1cccnc1)N(C)C (stereo not drawn)	216	-	-	-	211	-
CCOC(=O)C1(CC2CCCCO2)CCN(Cc2nc3ccccc3[nH]2)CC1 (stereo not drawn)	29	-	-	-	27	-
SMILES	MOR-DOR ag	HTR5A inv ctr	HTR5A ag ctr	OPRM1-OPRD1 inv	OPRM1-D1 ag cf	HTR5A ag ctr2
C/C(O)=C(/C#N)c1nc2ccccc2[nH]1	-	-	-	-	.	.
CC1CN(C)C(C)c2c1oc1ccc(N)cc21 (stereo not drawn)	71.7	-	-	-	58.4	-
COc1ccc(C(C(=O)NC2CCCCC2)N(C(=O)Cc2c[nH]c3ccccc23)c2ccc(NC(C)=O)cc2)cc1OC (stereo not drawn)	26.3	-	-	-	83.1	-
Cc1ccc(C(=O)N2[C@@H]3CN(C)C(=O)[C@@]2(Cc2ccccc2)[C@H]2C(=O)N(Cc4ccccc4)C(=O)[C@@H]32)cc1	-	-	-	-	.	.
C/C=C(\C)CN1CCC(n2nccc2NC(=O)CCc2ccccc2)CC1	20.3	-	-	-	-	-
COc1ccc(C(CNc2ncnc3sccc23)N(C)C)cc1OC (stereo not drawn)	20	-	-	-	-	25
COc1ccccc1NS(=O)(=O)c1cccc(C(=O)N/N=C/c2ccc(C)o2)c1	-	-	-	-	.	.

Bioassay records deposited in PubChem by The Scripps Research Institute Molecular Screening Center.
